# Experimental data as given in PubChem BioAssay AID1851 (National Center for Advancing Translational Sciences (NCATS), 2009).
# In all, about 16,000 compounds went through this assay and about 5,100 (32%) were called active. Another 25% or so got no clear call; they are omitted. This is one part of the list. Values without a mark were called inactive. Calls follow the shape of the dose curve; as a rule, active = well fitted curve in the direction sought with a large enough effect; inconclusive = small, poorly fitted or top-dose-only effect, or effect the other way; inactive = no such curve, though single readings can be large or run the other way.
# Molecular target: Cytochrome P450 3A4 (Homo sapiens) (UniProt P08684)
# Assay: Cytochrome panel assay with activity outcomes
# Settings: recombinant CYP, pro-luciferin dealkylation, luminescence, p450-cyp3a4; series mostly up to 57.1 µM
# % is scaled to controls: 0 for no effect and ±100 for the full control effect.
# Sequence of Cytochrome P450 3A4 (Homo sapiens) (P08684 whole entry, looked up): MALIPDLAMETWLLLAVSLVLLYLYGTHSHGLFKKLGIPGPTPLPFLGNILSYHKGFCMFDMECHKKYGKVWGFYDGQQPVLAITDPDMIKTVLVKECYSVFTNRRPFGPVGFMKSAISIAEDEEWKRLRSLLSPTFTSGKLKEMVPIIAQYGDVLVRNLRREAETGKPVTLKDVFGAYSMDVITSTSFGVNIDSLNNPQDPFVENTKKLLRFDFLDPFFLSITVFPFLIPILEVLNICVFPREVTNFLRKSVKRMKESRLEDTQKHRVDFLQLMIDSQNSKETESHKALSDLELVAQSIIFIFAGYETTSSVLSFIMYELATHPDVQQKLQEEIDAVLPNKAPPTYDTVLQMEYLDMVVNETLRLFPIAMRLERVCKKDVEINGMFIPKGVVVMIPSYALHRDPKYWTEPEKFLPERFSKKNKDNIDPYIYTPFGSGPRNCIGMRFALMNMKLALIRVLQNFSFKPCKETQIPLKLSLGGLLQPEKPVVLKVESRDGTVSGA
Structure (SMILES),AC50,"activity, negative = inhibition"
O=C(O)CCC(=O)Nc1ccc(C(=O)N2CCCCC2)cc1,inactive,–
Cc1c(-n2cc(C(=O)c3cc(Cl)ccc3O)cc(C#N)c2=O)c(=O)n(-c2ccccc2)n1C,inactive,–
CC(C)(C)c1onc(OCP(=O)(O)O)c1C[C@@H](N)C(=O)O,inactive,–
COCCN(C(=O)C(C)C)c1nnc(-c2ccc(C)cc2)s1,inactive,–
CCOC(=O)C1=C(C)NC(C)=C(C(=O)OCC)C1c1sccc1C,11.2 µM (active),–
Cc1c(C=NCCOCc2ccccc2)cnn1C,inactive,–
Cn1nc(-c2ccc(N3CCOCC3)c(NS(=O)(=O)c3ccc(Cl)cc3)c2)c2ccccc2c1=O,1.41 µM (active),–
CCOC(=O)C1=C(N)n2c(s/c(=C/c3ccccc3)c2=O)=C(C(=O)OCC)C1c1ccccc1 (stereo not drawn),inactive,–
CC(=O)NC1(c2cccc(F)c2)CCN(CC(=O)NC2CCCCC2)CC1,inactive,–
CCCc1nnc(SCC(=O)N2CCCCC2)n1CC1CCCO1 (stereo not drawn),15.8 µM (active),–
CC(=O)NCCNc1nc(-c2ccc(C(=O)N(C)C)cc2)nc2ccccc12,inactive,–
O=[N+]([O-])c1ccc(-c2cnc(SCc3ccccc3Cl)[nH]2)cc1,14.1 µM (active),–
COc1ccc(-c2csc(NC(=O)CCn3cnc4ccccc4c3=O)n2)cc1OC,11.2 µM (active),–
CCOc1ccc2c(c1)nc(SCC(=O)c1ccc(Br)s1)n2C,6.31 µM (active),–
C=CCNC(=S)N/N=C/c1ccc(OCc2ccccc2)cc1,inactive,–
CC(C)CO[C@H](c1ccc2c(c1)OCO2)[C@H](C)Br,3.16 µM (active),–
CN(Cc1cnc2nc(N)nc(N)c2n1)c1ccc(C(=O)N[C@@H](CCC(=O)O)C(=O)O)cc1,inactive,–
COc1cccc(-c2cc(NCc3cccs3)ncn2)c1,7.94 µM (active),–
CC(=O)c1c(C(C)=O)c(C)n(NC(=O)c2ccccc2Cl)c1C,inactive,–
c1ccc(C2CCC(N3CCC(N4CCCCC4)CC3)CC2)cc1 (stereo not drawn),–,-4.19% [at 2.29 µM]
CC(=O)N1CCC2(CC1)CN(c1ccncc1)C2,inactive,–

Structure (SMILES),AC50,"activity, negative = inhibition"
c1ccc(CCNc2ccccn2)nc1,–,-14.6% [at 11.4 µM]
CCC(=S)/C=C1\Sc2ccccc2N1CCCS(=O)(=O)O,inactive,–
COC(=O)c1cc(NS(=O)(=O)c2ccc(N3CCCCCC3)c([N+](=O)[O-])c2)cc(C(=O)OC)c1,6.31 µM (active),–
Clc1ccc(Cc2nc(-c3cccnc3)no2)cc1,2.51 µM (active),–
Cc1nc2nc(SCC(=O)NCc3ccco3)nn2c(C)c1Cc1c(F)cccc1Cl,10 µM (active),–
Cc1ccc(S(=O)(=O)NC(CC(C)C)C(=O)Oc2ccc3c4c(c(=O)oc3c2)CCC4)cc1 (stereo not drawn),14.1 µM (active),–
O=c1oc(-c2ccco2)nc2c1cnn2-c1ccccc1,inactive,–
CC(C)OC(=O)C(C#N)c1nc2ccccc2nc1N1CCN(Cc2ccccc2)CC1 (stereo not drawn),inactive,–
O=C(/C=C/c1ccccc1)N1CCN(Cc2nc3ccccc3c(=O)[nH]2)CC1,inactive,–
COc1ccc(CNC(=O)/C=C/c2ccc(OCCCF)cc2)cc1,5.01 µM (active),–
COC(=O)c1[nH]c(C)c(/C(O)=C2\C(=O)C(=O)N(CCN(C)C)C2c2cccs2)c1C (stereo not drawn),inactive,–
C[N+]1(NCC[N@@+]2(C)CCc3ccccc3C2)CCCCC1,–,0.246% [at 11.4 µM]
CCOC(=O)c1c(-c2ccccc2)nc2ccc(Cl)cn12,inactive,–
CC(=O)Nc1ccc(NC(=O)C2CCN(S(=O)(=O)c3cccc4nonc34)CC2)cc1,inactive,–
C[N+]1(C)CCC[C@@H](OC(=O)C(O)(c2ccccc2)c2ccccc2)C1,–,-1.21% [at 25.6 µM]
NC1(C(=O)O)C[C@@H](C(=O)O)[C@H](C(=O)O)C1,inactive,–
CSc1nc2c(c(C(F)(F)F)n1)CC(C)CC2 (stereo not drawn),inactive,–
O=C(NCC1CCCO1)c1cc(-c2ccc(Cl)cc2Cl)on1 (stereo not drawn),inactive,–
Oc1ccccc1-c1nnc(-c2ccc(C(F)(F)F)cc2)o1,inactive,–
COC(=O)C/C=C\[C@@H](C)[C@@H](/C=N\OCC[C@H]1C=C[C@H](OC(C)=O)[C@@H](COC(C)=O)O1)NS(=O)(=O)c1ccc(C)cc1,3.98 µM (active),–
COc1cccc(-c2cc(C(F)(F)F)nc(N3CCOCC3)n2)c1,28.2 µM (active),–

Structure (SMILES),AC50,"activity, negative = inhibition"
O=C(O)c1ccc(CSc2nc3ccccc3o2)cc1,inactive,–
CC(C)c1ccc(/C(C(=O)O)=C(\O)C(=O)O)cc1,–,-12.9% [at 11.4 µM]
CCCC[C@@H]1C[C@H]1C(NC(=O)c1cccs1)c1ccccc1C(F)(F)F (stereo partly drawn),3.16 µM (active),–
CCc1c(C)nc2ccc(Br)cc2c1Cl,inactive,–
O=C1C2C3C=CC(C3)C2C(=O)N1/N=C/c1cn(Cc2ccc(F)cc2)c2ccccc12 (stereo not drawn),2.82 µM (active),–
O=C(c1ccncc1)N1CCC2(CCN(Cc3ccccc3)CC2)CC1,15.8 µM (active),–
Cc1nn(C(=O)CN2C(=O)c3ccccc3C2=O)c(C)c1Br,inactive,–
CNc1csc(C)c(C)c1=O,inactive,–
CC(C)NC(=O)N1CC2(CCN(C(=O)c3ccco3)CC2)C1,inactive,–
Cc1snc(SCC(=O)N/N=C(\N)COc2cccc(C(F)(F)F)c2)c1C#N,3.16 µM (active),–
O=C(Nc1nc(-c2ccccc2)cs1)c1cccc([N+](=O)[O-])c1,10 µM (active),–
O=C(Nc1ccc(Oc2ccccc2)cc1)C1CCN(c2c3c(nc4ncnn24)CCC3)CC1,inactive,–
CCc1cc2c(=O)n(-c3ccccc3)c(=S)[nH]c2s1,inactive,–
COc1ccc(-c2oc3ccccc3c(=O)c2OC(=O)c2ccc(C)cc2)cc1,inactive,–
CC(C)(CC(=O)N1CCN(c2ccc(Cl)cc2)CC1)CC1=NS(=O)(=O)c2ccccc2N1,2.51 µM (active),–
CC(C)CN1CCC2(CC1)CCN(C(=O)c1csnn1)CC2,inactive,–
COc1cccc(Cn2c(=O)c(-c3cccc(C#N)c3)nc3cnc(OC)nc32)c1,3.16 µM (active),–
Nc1[nH]c(=S)[nH]c(=O)c1N=Nc1c(Br)cc(S(N)(=O)=O)cc1Br,–,-21% [at 11.4 µM]
Cc1cc(C)n(-c2cc(N3CCN(S(=O)(=O)c4ccc(C)c(C)c4)CC3)ccc2[N+](=O)[O-])n1,3.16 µM (active),–
C#CCCCO/N=C1/C[C@@H](O)[C@@H](O)[C@@H]2[C@@H]3C(=O)N([C@@H](C)c4ccccc4)C(=O)[C@H]3CC[C@H]12,3.98 µM (active),–
CC(C)(C)n1nnnc1C(c1cccnc1)N(Cc1ccccc1)Cc1ccco1 (stereo not drawn),0.794 µM (active),–
